In the supplement of paper PMC6992640:

How the values were obtained:
Assay in all cases: cell viability of combination (% of vehicle); higher = less cytotoxic
Conditions in all cases: 1 µM; 72 h; partner dose: 10 nM
HCI01 = system: HCI01 (cells of a triple-negative basal-like breast cancer xenograft)
Protocol: (§1)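 PDX cells were treated for 72 h with each drug at 1 µM plus carfilzomib (10 nM; 100 nM for WHIM2). Luciferase viability is expressed as percent of vehicle.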

UCD52 = system: UCD52 (cells of a triple-negative basal-like breast cancer xenograft)
Protocol: as §1

WHIM30 = system: WHIM30 (cells of a triple-negative basal-like breast cancer xenograft)
Protocol: as §1

Row | Structure (SMILES) | cell viability of combination (HCI01) | cell viability of combination (UCD52) | cell viability of combination (WHIM30)
1 | CCN(CC)CCNC(=O)c1c(C)[nH]c(C=C2C(=O)Nc3ccc(F)cc32)c1C [Sunitinib] + CC(C)C[C@H](NC(=O)[C@H](CCc1ccccc1)NC(=O)CN1CCOCC1)C(=O)N[C@@H](Cc1ccccc1)C(=O)N[C@@H](CC(C)C)C(=O)[C@@]1(C)CO1 [Carfilzomib] | 66 | 59.3 | 
2 | CN1CCCC1CCOC(C)(c1ccccc1)c1ccc(Cl)cc1.O=C(O)C=CC(=O)O (configuration not stated) [Clemastine Fumarate] + CC(C)C[C@H](NC(=O)[C@H](CCc1ccccc1)NC(=O)CN1CCOCC1)C(=O)N[C@@H](Cc1ccccc1)C(=O)N[C@@H](CC(C)C)C(=O)[C@@]1(C)CO1 [Carfilzomib] | 77.2 | 61.1 | 15.5
3 | CC1(C)CCC(c2ccc(Cl)cc2)=C(CN2CCN(c3ccc(C(=O)NS(=O)(=O)c4ccc(NC(CCN5CCOCC5)CSc5ccccc5)c(S(=O)(=O)C(F)(F)F)c4)cc3)CC2)C1 (configuration not stated) [ABT-263 (Navitoclax)] + CC(C)C[C@H](NC(=O)[C@H](CCc1ccccc1)NC(=O)CN1CCOCC1)C(=O)N[C@@H](Cc1ccccc1)C(=O)N[C@@H](CC(C)C)C(=O)[C@@]1(C)CO1 [Carfilzomib] | 47 | 31.8 | 
4 | CCOC(=O)C1=C(COCCN)NC(C)=C(C(=O)OC)C1c1ccccc1Cl (configuration not stated) [Amlodipine] + CC(C)C[C@H](NC(=O)[C@H](CCc1ccccc1)NC(=O)CN1CCOCC1)C(=O)N[C@@H](Cc1ccccc1)C(=O)N[C@@H](CC(C)C)C(=O)[C@@]1(C)CO1 [Carfilzomib] | 113 | 62.5 | 
5 | CC(NCCCc1cccc(C(F)(F)F)c1)c1cccc2ccccc12 (configuration not stated) [Cinacalcet] + CC(C)C[C@H](NC(=O)[C@H](CCc1ccccc1)NC(=O)CN1CCOCC1)C(=O)N[C@@H](Cc1ccccc1)C(=O)N[C@@H](CC(C)C)C(=O)[C@@]1(C)CO1 [Carfilzomib] | 82.4 | 56.1 | 19.5
6 | CNC(=O)c1cc(Oc2ccc(NC(=O)Nc3ccc(Cl)c(C(F)(F)F)c3)cc2)ccn1.Cc1ccc(S(=O)(=O)O)cc1 [Sorafenib Tosylate] + CC(C)C[C@H](NC(=O)[C@H](CCc1ccccc1)NC(=O)CN1CCOCC1)C(=O)N[C@@H](Cc1ccccc1)C(=O)N[C@@H](CC(C)C)C(=O)[C@@]1(C)CO1 [Carfilzomib] | 70.3 | 52.6 | 19.5
7 | CN(C)CCOc1ccc(C(=C(CCCl)c2ccccc2)c2ccccc2)cc1.O=C(O)CC(O)(CC(=O)O)C(=O)O [Toremifene Citrate] + CC(C)C[C@H](NC(=O)[C@H](CCc1ccccc1)NC(=O)CN1CCOCC1)C(=O)N[C@@H](Cc1ccccc1)C(=O)N[C@@H](CC(C)C)C(=O)[C@@]1(C)CO1 [Carfilzomib] | 103 | 70.2 | 17.1
8 | C=CC(=O)Nc1cc(Nc2nccc(-c3cn(C)c4ccccc34)n2)c(OC)cc1N(C)CCN(C)C + CC(C)C[C@H](NC(=O)[C@H](CCc1ccccc1)NC(=O)CN1CCOCC1)C(=O)N[C@@H](Cc1ccccc1)C(=O)N[C@@H](CC(C)C)C(=O)[C@@]1(C)CO1 [Carfilzomib] | 59.8 | 53.7 | 
9 | Cl.OC(CNCC(O)C1CCc2cc(F)ccc2O1)C1CCc2cc(F)ccc2O1 (configuration not stated) [Nebivolol] + CC(C)C[C@H](NC(=O)[C@H](CCc1ccccc1)NC(=O)CN1CCOCC1)C(=O)N[C@@H](Cc1ccccc1)C(=O)N[C@@H](CC(C)C)C(=O)[C@@]1(C)CO1 [Carfilzomib] | 72.5 | 64.3 | 
10 | CC(C)CC(NC(=O)C(CCc1ccccc1)NC(=O)CN1CCOCC1)C(=O)NC(Cc1ccccc1)C(=O)NC(CC(C)C)C(=O)C1(C)CO1 (configuration not stated) [Carfilzomib (PR-171)] + CC(C)C[C@H](NC(=O)[C@H](CCc1ccccc1)NC(=O)CN1CCOCC1)C(=O)N[C@@H](Cc1ccccc1)C(=O)N[C@@H](CC(C)C)C(=O)[C@@]1(C)CO1 [Carfilzomib] | 31 | 14.2 | 
11 | Nc1ccn(C2OC(CO)C(O)C2O)c(=O)n1 (configuration not stated) [Cytarabine] + CC(C)C[C@H](NC(=O)[C@H](CCc1ccccc1)NC(=O)CN1CCOCC1)C(=O)N[C@@H](Cc1ccccc1)C(=O)N[C@@H](CC(C)C)C(=O)[C@@]1(C)CO1 [Carfilzomib] | 57.8 | 68.3 | 
12 | COc1cc(Nc2ncc(F)c(Nc3ccc4c(n3)N(COP(=O)(O)O)C(=O)C(C)(C)O4)n2)cc(OC)c1OC [Fostamatinib (R788)] + CC(C)C[C@H](NC(=O)[C@H](CCc1ccccc1)NC(=O)CN1CCOCC1)C(=O)N[C@@H](Cc1ccccc1)C(=O)N[C@@H](CC(C)C)C(=O)[C@@]1(C)CO1 [Carfilzomib] | 119 | 64.9 | 16.9
13 | CC[C@@]1(O)C(=O)OCc2c1cc1n(c2=O)Cc2cc3c(CN(C)C)c(O)ccc3nc2-1.Cl [Topotecan HCl] + CC(C)C[C@H](NC(=O)[C@H](CCc1ccccc1)NC(=O)CN1CCOCC1)C(=O)N[C@@H](Cc1ccccc1)C(=O)N[C@@H](CC(C)C)C(=O)[C@@]1(C)CO1 [Carfilzomib] | 55.9 | 54.7 | 7.58
14 | CCN1CCN(Cc2ccc(Nc3ncc(F)c(-c4cc(F)c5nc(C)n(C(C)C)c5c4)n3)nc2)CC1.CS(=O)(=O)O + CC(C)C[C@H](NC(=O)[C@H](CCc1ccccc1)NC(=O)CN1CCOCC1)C(=O)N[C@@H](Cc1ccccc1)C(=O)N[C@@H](CC(C)C)C(=O)[C@@]1(C)CO1 [Carfilzomib] | 62.7 | 64.9 | 
15 | CC1=C(C(=O)OC(C)C)C(c2cccc([N+](=O)[O-])c2)C(C(=O)OC2CN(C(c3ccccc3)c3ccccc3)C2)=C(N)N1 (configuration not stated) [Azelnidipine] + CC(C)C[C@H](NC(=O)[C@H](CCc1ccccc1)NC(=O)CN1CCOCC1)C(=O)N[C@@H](Cc1ccccc1)C(=O)N[C@@H](CC(C)C)C(=O)[C@@]1(C)CO1 [Carfilzomib] | 112 | 46.6 | 14.5
16 | CC(C)CC(NC(=O)C(NC(=O)c1cccc(-c2ccccc2)n1)C(C)O)B(O)O (configuration not stated) + CC(C)C[C@H](NC(=O)[C@H](CCc1ccccc1)NC(=O)CN1CCOCC1)C(=O)N[C@@H](Cc1ccccc1)C(=O)N[C@@H](CC(C)C)C(=O)[C@@]1(C)CO1 [Carfilzomib] | 42.4 | 20.1 | 
17 | Cc1ccc(-n2[nH]c(C)c(NN=C3C=CC=C(c4cccc(C(=O)O)c4)C3=O)c2=O)cc1C [Eltrombopag] + CC(C)C[C@H](NC(=O)[C@H](CCc1ccccc1)NC(=O)CN1CCOCC1)C(=O)N[C@@H](Cc1ccccc1)C(=O)N[C@@H](CC(C)C)C(=O)[C@@]1(C)CO1 [Carfilzomib] | 74.8 | 58.8 | 
18 | COc1cc(C(=O)NS(=O)(=O)c2ccccc2C)ccc1Cc1cn(C)c2ccc(NC(=O)OC3CCCC3)cc12 [Zafirlukast] + CC(C)C[C@H](NC(=O)[C@H](CCc1ccccc1)NC(=O)CN1CCOCC1)C(=O)N[C@@H](Cc1ccccc1)C(=O)N[C@@H](CC(C)C)C(=O)[C@@]1(C)CO1 [Carfilzomib] | 83.2 | 65 | 17.9
19 | COc1cc2c(Oc3ccc4[nH]c(C)cc4c3F)ncnc2cc1OCCCN1CCCC1 [Cediranib (AZD217)] + CC(C)C[C@H](NC(=O)[C@H](CCc1ccccc1)NC(=O)CN1CCOCC1)C(=O)N[C@@H](Cc1ccccc1)C(=O)N[C@@H](CC(C)C)C(=O)[C@@]1(C)CO1 [Carfilzomib] | 80.6 | 31.6 | 
20 | CO[C@H]1/C=C/O[C@@]2(C)Oc3c(C)c(O)c4c(O)c(c(/C=N/N5CCN(C6CCCC6)CC5)c(O)c4c3C2=O)NC(=O)/C(C)=C\C=C\[C@H](C)[C@H](O)[C@@H](C)[C@@H](O)[C@@H](C)[C@H](OC(C)=O)[C@@H]1C [Rifapentine] + CC(C)C[C@H](NC(=O)[C@H](CCc1ccccc1)NC(=O)CN1CCOCC1)C(=O)N[C@@H](Cc1ccccc1)C(=O)N[C@@H](CC(C)C)C(=O)[C@@]1(C)CO1 [Carfilzomib] | 78.8 | 58.6 | 
21 | CC(C)(C)c1ccc(C(=O)CCCN2CCC(OC(c3ccccc3)c3ccccc3)CC2)cc1 [Ebastine] + CC(C)C[C@H](NC(=O)[C@H](CCc1ccccc1)NC(=O)CN1CCOCC1)C(=O)N[C@@H](Cc1ccccc1)C(=O)N[C@@H](CC(C)C)C(=O)[C@@]1(C)CO1 [Carfilzomib] | 74 | 59.8 | 
22 | Cc1c(C(=O)NN2CCCCC2)nn(-c2ccc(Cl)cc2Cl)c1-c1ccc(Cl)cc1 [Rimonabant] + CC(C)C[C@H](NC(=O)[C@H](CCc1ccccc1)NC(=O)CN1CCOCC1)C(=O)N[C@@H](Cc1ccccc1)C(=O)N[C@@H](CC(C)C)C(=O)[C@@]1(C)CO1 [Carfilzomib] | 78.4 | 63 | 
